The list is not random: actives were taken first. Their share in the collection is about 12%.
G9a inh = G9a (human) methyltransferase inhibition; Q96KQ7; actives 8.8% (n = 350,000); Potency, µM (titrated, usually from 102 µM), without a hit: at the top dose activity, negative = inhibition, actives largely listed as inhibitors; AID 504332; G9a H3K9 monomethylation, AlphaScreen, 2 h; note: % is set by controls: 0 for no effect and ±100 for the full control effect; nearly all actives have a fitted effect of over 75% in size
Target sequence (Q96KQ7 913-1193 limits assumed): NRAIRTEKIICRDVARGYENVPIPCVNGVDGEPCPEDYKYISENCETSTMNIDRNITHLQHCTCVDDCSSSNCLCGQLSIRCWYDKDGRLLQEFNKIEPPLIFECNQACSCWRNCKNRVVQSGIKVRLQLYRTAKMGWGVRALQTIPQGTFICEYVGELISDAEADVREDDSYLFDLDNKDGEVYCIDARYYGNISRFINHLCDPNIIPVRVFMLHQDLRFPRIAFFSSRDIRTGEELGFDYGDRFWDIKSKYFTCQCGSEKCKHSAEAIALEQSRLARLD
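G9a (20 nM) preincubated 15 min RT with compounds, then 500 nM biotinylated H3K9 peptide and 20 uM SAM added; 2 h RT reaction. Monomethyl-H3K9 product detected by AlphaScreen with anti-H3K9me1 antibody, streptavidin donor and anti-rabbit IgG acceptor beads.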
BAZ2B block = BAZ2B (human) inhibition. Potency, µM (highest dose often 114 µM), for inactives: at the top dose activity change, negative = inhibition, most hits filed as inhibitors. AID 504333. Q9UIF8. actives 4.4% (n = 360,000). AlphaScreen BAZ2B-H3K14Ac peptide displacement; note: % is set by controls: 0 for no effect and ±100 for the full control effect; nearly all actives have a fitted effect of over 60% in size
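Multi-concentration screen (max 110 uM) measuring displacement of acetylated histone H3 peptide from BAZ2B by AlphaScreen, using 50 nM protein, 50 nM peptide and 10 ug/mL streptavidin donor plus Ni-chelate acceptor beads.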
JMJD2A Tudor inh = inhibitors of human JMJD2A Tudor domain | Potency, µM (top dose mostly 114 µM), without a hit: at the highest dose activity change, negative = inhibition, most hits filed as inhibitors | AlphaScreen JMJD2A-Tudor / H3K4me3 peptide binding | actives 4.4% (n = 390,000); note: % is set by controls: 0 for no effect and ±100 for the full control effect; nearly all actives have a fitted effect of over 50% in size
Sfp inh = blocks B. subtilis Sfp PPTase activity; Biochemical Sfp PPTase activity, qHTS; Potency, µM, for inactives: largest response in the series, negative = inhibition, usual class: inhibitors; actives 3.5% (n = 310,000);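 note: the enzyme is Sfp with the accession as filed and its product quenches rhodamine fluorescence; 0% = enzyme reaction without inhibitor and -100% = no enzyme wells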
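Fluorescence-quenching assay: 15 nM Sfp-PPTase preincubated 15 min at room temperature with compound, then 5 uM rhodamine-CoA and 12.5 uM BHQ-2-labelled YbbR peptide added. Fluorescence (ex 525/em 598 nm) read at start and after 30 min; difference gives rate.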
HP1b chromo inh = HP1-beta chromodomain-methylated histone interaction inhibition; P83916; AlphaScreen HP1-beta / biotin-H3K9me3 peptide binding; Potency, µM (highest dose often 114 µM), for inactives: at the top dose activity change, negative = inhibition, most hits filed as inhibitors; actives 0.56% (n = 390,000); AID 540317; note: nearly all actives have a fitted effect of over 70% in size
Target sequence (P83916 whole entry, looked up): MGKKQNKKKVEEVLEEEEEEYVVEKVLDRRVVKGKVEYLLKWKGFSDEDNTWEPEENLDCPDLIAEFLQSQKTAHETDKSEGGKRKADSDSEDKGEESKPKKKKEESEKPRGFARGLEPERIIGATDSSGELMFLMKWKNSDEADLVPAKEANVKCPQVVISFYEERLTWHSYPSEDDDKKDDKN
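AlphaScreen: HP1-beta (50 nM) preformed 30 min with biotin-H3(1-18)K9me3 peptide (50 nM) in PBS pH 7.4, 0.01% Tween-20. Compound added for 30 min at RT, then streptavidin donor/nickel chelate acceptor beads (10 ug/mL) for 30 min.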
L3MBTL1 inh = blocks human L3MBTL1 | Potency, µM (highest dose often 57.1 µM), inactives show at the highest dose activity, negative = inhibition, actives largely listed as inhibitors | actives 0.66% (n = 230,000) | Q9Y468 | AID 485360 | AlphaScreen L3MBTL1–H3K9me1 peptide binding; note: % is set by controls: 0 for no effect and ±100 for the full control effect; nearly all actives have a fitted effect of over 60% in size
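Read-out is AlphaScreen signal from streptavidin donor and nickel chelate acceptor beads (10 ug/mL final each) bridging L3MBTL1 (50 nM) and biotinylated K9-monomethylated H3(1-15) peptide (75 nM), after 30 min compound exposure at room temperature.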
Active calls of the source: *; ? = inconclusive; . = not tested or not shown; ! = not confirmed by another sample; [ ] = another dose, or the depositor's remark. Calls come from the whole dose curve; as a rule, active = well fitted curve in the direction sought with a large enough effect; inconclusive = small, poorly fitted or top-dose-only effect, or another doubt; inactive = no such curve, though single readings can be large; an effect the other way counts as inactive or inconclusive. Potency is the fitted concentration of half-maximal effect.

SMILES | G9a inh | BAZ2B block | JMJD2A Tudor inh | Sfp inh | HP1b chromo inh | L3MBTL1 inh
COCCn1c(C)cc(C(=O)COC(=O)C23CC4CC(CC(O)(C4)C2)C3)c1C | ? | ? | -16% | 6% | 15% | 0%
CC(=O)OCCNc1cc(Sc2nc3ccccc3[nH]2)c2nonc2c1[N+](=O)[O-] | 4µM* | ? | 56µM* | 1.6µM* | ? | ?
CCCCCCCCCCCC(=O)OCC(O)CO (stereo unspecified) | 18%[59 µM] | . | . | 1% | . | .
COC(=O)c1c(NC(C)=O)sc(C(=O)N2CCOCC2)c1C | 29% | -1% | -4% | -6% | -12% | .
COC(=O)/C(C(C)=O)=C(/C=C/C=C/N(C)C)N(C)C | ? | -34% | ? | -6% | 1% | .
CCC(=O)Nc1ccc(C(=O)CSc2nnc(-c3ccccc3F)n2C2CC2)cc1 | ? | -2% | -11% | 5% | 31% | -19%
CSc1ccc(C(=S)N2CCN(C)CC2)cc1 | ? | 4% | -18% | 6.3µM* | -15% | -3%
CCOC(=O)C1=C(O)/C(=C/c2ccccn2)SC1=Nc1ccc(Cl)cc1 | -6% | -33% | -25% | 32µM* | 14% | -13%
Cc1ccc(S(=O)(=O)N2CCN(C)CC2)cc1[N+](=O)[O-] | -35%[59 µM] | -6% | -17% | 2% | 22% | 2%
Cc1nnc2sc(-c3csc4c3CCCC4)nn12 | -16%[12.7 µM] | 1% | -21% | 1% | 12% | 5%
Cc1ccccc1-c1cn(-c2ccccc2)c(=S)[nH]1 | 1.4µM* | ? | ? | ? | -19% | .
CCc1ccc(C(=O)/C=C/c2ccc([N+](=O)[O-])o2)cc1 | 32µM* | ? | ? | -6% | ? | .
COCCn1c(C)cc(C2=NNC(=NC3CC3)SC2)c1C | 40µM* | ? | -26% | 50µM* | 7% | .
O=C(c1ccco1)N1CCN(c2ccc(Cl)cc2)CC1 | 18%[12.7 µM] | -3% | -22% | 8% | 4% | 4%
COc1ccc(C(=O)[C@]2(C)C=C(c3ccc(OC)cc3)[C@H](C)C2)cc1 | . | . | . | 9% | . | .
COc1ccc(C2C(C(C)=O)=C(O)C(=O)N2CCO)c(OC)c1 (stereo unspecified) | 50µM* | ? | ? | -22% | 11% | 2%
Cc1c(C(=O)NN)[nH]c2ccc([N+](=O)[O-])cc12 | 5% | 35µM* | -12% | 1% | 28% | -2%
CNc1oc(-c2ccc(F)cc2)nc1S(=O)(=O)c1ccccc1 | 45µM* | 7% | -5% | 15% | 54% | .
Cc1ccccc1/C=N/n1c(COc2ccccc2)n[nH]c1=S | 2µM* | -1% | -7% | -11% | -2% | .
CCCCCCCCCCCCCCCC(=O)N[C@@H](COP(=O)(O)O)C(=O)O | 14%[59 µM] | . | . | -9% | . | .
COc1ccc(N2CCN(c3nc4cc(C)ccc4cc3C=O)CC2)cc1 | 25µM* | 13µM* | 22µM* | -5% | ? | .
Cn1cccc1/C=N/NC(=O)C(O)c1ccccc1 (stereo unspecified) | . | -33% | -28% | 1% | 28% | .
O=C(NN1C(=O)/C(=C/C=C/c2ccccc2)SC1=S)c1ccncc1 | 45µM* | -33% | -35% | -29% | -16% | .
CCN(C(=O)CCS(=O)(=O)c1cc(Br)cc2c1N(C(=O)C1CC1)CC2)c1cccc(C)c1 | -20%[59 µM] | 3% | -9% | . | 24% | .
Cc1c(C)c2c(c(C)c1OC(=O)CCC(=O)O)CC[C@@](C)(CCC[C@H](C)CCC[C@H](C)CCCC(C)C)O2 | -43%[12.7 µM] | . | . | 18% | . | .
SMILES | G9a inh | BAZ2B block | JMJD2A Tudor inh | Sfp inh | HP1b chromo inh | L3MBTL1 inh
COc1ccc(CCNC(=O)Cc2c(C)c3cc4c(C(C)(C)C)coc4c(C)c3oc2=O)cc1OC | -2%[59 µM] | -6% | -9% | . | 13% | .
CC(=O)N(C(C)=O)N1C(=O)/C(=C/c2ccc(Cl)cc2)SC1=S | 14µM* | 28µM* | 11µM* | -7% | 10µM* | -19%
Cc1cc(NS(=O)(=O)c2ccc(NC(=O)/C=C/c3ccc(C)o3)cc2)nc(C)n1 | 8.9µM* | -28% | 22µM* | 3.5µM* | -26% | -23%
COc1ccc(NC2c3ccccc3C(=O)N2c2ccccn2)cc1 (stereo unspecified) | ? | 56µM* | -35% | -9% | 5% | ?
COc1ccc(C=NN=C2c3ccccc3-c3ccccc32)cc1OC | . | . | 13µM* | . | ? | .
COc1ccc(-c2nnc3n2-c2ccccc2SC3)cc1OC | ? | ? | -23% | 79µM* | 45% | 4%
Cc1ccc(S(=O)(=O)O/N=C2\CCCc3ccccc32)cc1 | 18%[12.7 µM] | -4% | 17% | -1% | 55% | .
CC1=C(C(=O)Nc2cccc(C(F)(F)F)c2)C(c2ccccc2)n2ncnc2N1 (stereo unspecified) | -5%[59 µM] | -16% | -16% | . | 16%[57 µM] | .
CN1CCN(c2ncc3nc(-c4cccc(C#N)c4)c(=O)n(Cc4ccc(F)cc4)c3n2)CC1 | -42%[0.501 µM] | . | . | 2% | . | .
COc1ccccc1Nc1nn2c(=O)c3ccc(C(=O)NCCC4=CCCCC4)cc3nc2s1 | -20%[59 µM] | -12% | -5% | . | 22% | .
O=C(COC(=O)c1cc(-c2cccs2)nc2ccccc12)c1ccc(Br)cc1 | 89%[59 µM] | 87% | 37% | . | 41% | .
CS(=O)(=O)c1ccc(N)cc1 | 45µM* | 8% | -9% | 13% | 43% | 9%
CCOc1ccc(NC(=O)CC2C(=O)N(c3cccc(C)c3)C(=O)N2Cc2cccs2)cc1 (stereo unspecified) | ? | -5% | -12% | . | 32% | .
COc1ccc(-c2nc3c(c(SCC(=O)Nc4ccccc4OC)n2)Cc2cccc(C)c2O3)cc1 | 1%[59 µM] | -12% | -15% | . | 41% | .
C/C(=N\N1CCN(C2c3ccccc3-c3ccccc32)CC1)c1cccnc1 | 20%[0.501 µM] | ? | ? | -12% | -21% | -7%
Cn1c(-c2cnn(-c3ccccc3)c2-n2cccc2)n[nH]c1=S | 8.9µM* | -37% | 8.9µM* | 10% | 13% | 12%
O=C(Cc1ccccc1)N/N=C/c1cccn1-c1ccc([N+](=O)[O-])cc1 | 7.1µM* | 25µM* | -33% | -16% | ? | ?
O=C(Nc1nc(-c2ccc(F)cc2)cs1)C1CCN(C(=O)c2ccc(F)cc2)CC1 | 35µM* | 0% | -23% | . | 11% | -13%

From PubChem BioAssay
